The list is not random: actives were taken first. Their share in the collection is about 16%.
uPA surface inh: qHTS for Inhibitors of Cell Surface uPA Generation; cell surface uPA generation assay, qHTS; 0.31% of 330,000 active; Potency, µM (doses to about 38.3 µM), without a hit: at the highest dose activity change, negative = inhibition, most hits filed as inhibitors; active = well fitted inhibition curve with a large enough effect; inconclusive = small, poorly fitted or top-dose-only effect; inactive = no such curve, though single readings can be large or run the other way; tested in mouse RAW 264.7 cells; also: potency is read from the fitted curve at half-maximal effect; % is scaled to controls: 0 for no effect and ±100 for the full control effect; nearly all actives have a fitted effect of over 55% in size
DT40 TDP1 no CPT: qHTS for Inhibitors of human tyrosyl-DNA phosphodiesterase 1 (TDP1): qHTS in cells in absence of CPT. DT40 Tdp1-/- hTDP1 cells, no CPT, ATP luminescence, 48 h. Potency, µM (series often up to 46.2 µM), for the others: at the top dose activity change, negative = growth inhibition, actives largely listed as inhibitors. 15% of 420,000 active. AID 686978, 2013; also: potency is read from the fitted curve at half-maximal effect; % is scaled to controls: 0 for no effect and ±100 for the full control effect; nearly all actives have a fitted effect of over 55% in size
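No-CPT arm: Tdp1-/-;hTDP1 DT40 cells (400/well) plus compounds, incubated ≥48 hr at 37 °C. Readout CellTiter-Glo luminescence.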
TDP1 cell CPT: qHTS for Inhibitors of human tyrosyl-DNA phosphodiesterase 1 (TDP1): qHTS in cells in presence of CPT | chicken DT40 Tdp1-/-;hTDP1 cells + 20 nM CPT, ATP luminescence, 48 h | Potency, µM (series often up to 46.2 µM), inactives show top-dose activity change, negative = growth inhibition, actives largely listed as inhibitors | 12% of 420,000 active; also: potency is read from the fitted curve at half-maximal effect; % is scaled to controls: 0 for no effect and ±100 for the full control effect; nearly all actives have a fitted effect of over 55% in size
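Cell growth measured by CellTiter-Glo luminescence after a minimum 48 h, 37 C compound exposure with 20 nM CPT in Tdp1-knockout DT40 cells stably expressing hTDP1, seeded 400/well; qHTS titration format.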
miR-21 reporter: qHTS Assay for Modulators of miRNAs and/orActivators of miR-21 | Potency, µM (top dose mostly 38.3 µM), for the others: at the highest dose activity change, positive = activation, most hits filed as activators | HeLa miR-21 FLuc reporter, luciferase, 48 h | 340,000 tested, under 10 active;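 also: % of control where 0% means no effect; miR-21 action dims this reporter so a rising signal means less miR-21 action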
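HeLa miR-21-FLuc reporter line, endogenous miR-21; 2000 cells/well in DMEM/10% FBS; compound titration up to ~40uM final, 48 h, 37 degree Celsius; luciferase detection reagent, 15 min lysis, CCD luminescence.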
TDP1 inh: qHTS Assay for Inhibitors of Tyrosyl-DNA Phosphodiesterase (TDP1). Tyrosyl-DNA phosphodiesterase 1 (Homo sapiens), Q9NUW8. recombinant TDP1, AlphaScreen DNA substrate cleavage. Potency, µM (series often up to 130 µM), for inactives: at the highest dose activity change, negative = inhibition, usual class: inhibitors. 0.28% of 350,000 active; also: potency is read from the fitted curve at half-maximal effect; % is scaled to controls: 0 for no effect and ±100 for the full control effect; nearly all actives have a fitted effect of over 40% in size
Target sequence (Q9NUW8 whole entry, looked up): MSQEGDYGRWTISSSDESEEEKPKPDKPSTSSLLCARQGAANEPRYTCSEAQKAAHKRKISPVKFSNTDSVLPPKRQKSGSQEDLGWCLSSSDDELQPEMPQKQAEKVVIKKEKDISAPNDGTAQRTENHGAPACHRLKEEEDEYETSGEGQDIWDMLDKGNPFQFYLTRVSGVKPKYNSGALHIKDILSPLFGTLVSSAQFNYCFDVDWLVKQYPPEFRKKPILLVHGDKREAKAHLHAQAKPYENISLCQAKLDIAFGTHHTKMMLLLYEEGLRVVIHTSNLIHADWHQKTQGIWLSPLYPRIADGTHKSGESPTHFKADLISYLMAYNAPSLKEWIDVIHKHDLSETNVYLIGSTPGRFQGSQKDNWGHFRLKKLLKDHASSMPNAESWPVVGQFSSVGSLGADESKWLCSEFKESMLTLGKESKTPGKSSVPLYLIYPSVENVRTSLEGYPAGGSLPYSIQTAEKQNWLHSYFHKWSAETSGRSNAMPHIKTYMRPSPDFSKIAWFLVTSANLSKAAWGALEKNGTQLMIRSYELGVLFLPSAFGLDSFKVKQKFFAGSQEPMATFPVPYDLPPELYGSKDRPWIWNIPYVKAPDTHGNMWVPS
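E. coli-derived human Tdp1, 1 nM final. Cpd preinc 15 min RT; substrate 15 nM final, 5 min RT; AS bead mix 10 ug/ml final, 10 min RT. Signal loss = tyrosine-FITC cleavage. No-enzyme wells = max signal.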
Active calls of the source: *; ? = inconclusive; · = not tested or not shown; ! = not confirmed by another sample; [ ] = remark or other dose. Unless noted, calls follow the shape of the dose curve; as a rule, active = well fitted curve in the direction sought with a large enough effect; inconclusive = small, poorly fitted or top-dose-only effect, or another doubt; inactive = no such curve, though single readings can be large; an effect the other way counts as inactive or inconclusive.

SMILES	uPA surface inh	DT40 TDP1 no CPT	TDP1 cell CPT	miR-21 reporter	TDP1 inh
COc1ccc(Nc2nc(C)nc3c2nnn3Cc2ccccc2)cc1OC	-8%	23µM*	?	-1%	-3%
Cc1ccc2cc3cc(C(=O)N4CCN(c5cccc(C(F)(F)F)c5)CC4)sc3nc2c1	·	7%	2%	1%	2%[12.3 µM]
Cc1cc(N/N=C/c2cccc(F)c2)nc(NCc2ccccc2)n1	-5%	13µM*	?	3%	8%
FC(F)(F)c1cnc(C(c2ccccn2)c2ncn[nH]2)c(Cl)c1 (centres undefined)	2%	?	?	28%	3%
COc1cc(/C=C\C(=O)NCc2ccc3c(c2)cc(C)n3C)cc(OC)c1OC	-8%	26µM*	-20%	-4%	3%
COc1cccc(OC)c1C(=O)Nc1ccc([N+](=O)[O-])cn1	3%	-5%	1%	2%	0%
CCOc1ccc(Cl)cc1-c1cc(C(=O)NCC2CCCCC2)[nH]n1	·	6.5µM*	4.1µM*	·	·
CC[C@H](CO)Oc1cc(NCc2cccc(N)c2)c2ncn(C(C)C)c2c1	·	?	26µM*	·	·
CCOc1ccc(C(=O)N2CCCCCC2)cc1	2%	-6%	-7%	-20%	0%
Cc1cc(NC(=O)c2cc(-c3ccccn3)nc3c(Cl)cccc23)no1	-14%	-14%	-18%	6%	0%
C(=C\c1ccccc1)/CN1CCN(C(c2ccccc2)c2nnnn2C2CCCCC2)CC1 (centres undefined)	·	13µM*	?	·	·
Fc1ccc(-c2nc3c4ccccc4ccn3c2Cc2cccc(Cl)c2)cc1	·	16µM*	16µM*	·	·
Cc1ccc(N(CC(=O)NCc2ccccc2)C(=O)CCC(=O)Nc2ccccn2)c(C)c1	-3%	?	-17%	-1%	1%
OC1(c2ccc(Br)cc2)CCN(Cc2cccc(Br)c2)CC1	18%	?	21µM*	-3%	4%
O=C(O)c1ccccc1OC(C(=O)Nc1cc(Cl)cc(Cl)c1)c1ccccc1 (centres undefined)	0%	26µM*	29µM*	-1%	·
Cc1nn(Cc2ccc(C(=O)Nc3ccccc3C(F)(F)F)o2)c(C)c1Br	5%	?	?	9%	-1%
Cc1cc(S(=O)(=O)Nc2c(C)nn(C)c2C)c(Cl)cc1Cl	-6%	?	-18%	-1%	6%
CCCn1c(CCC(=O)Nc2cccc(CC)c2)nc2cccnc21	·	?	16µM*	0%	4%
Cc1ccc2c3c(cccc13)-c1ccccc1C2=O	-5%	?	-29%	-48%	-1%
COc1ccc(NC(=O)c2nc3ccccc3s2)cc1	-11%	-21%	25%	0%	-3%
CCN1CCN(c2ccc(NC(=O)c3ccc4c(c3)[nH]c(=O)n4Cc3ccc(OC)cc3)cc2)CC1	-7%	?	23µM*	-4%	8%
CCOC(=O)c1ccc2nc(C)cc(Nc3ccc(OC(C)C)cc3)c2c1	·	18µM*	23µM*	?	·
O=C(N/N=C/c1ccccc1O)C1CC(=O)N(c2ccc(F)cc2)C1 (centres undefined)	-4%	5.8µM*	3.3µM*	13%	·
CC(C)=CCCC(C)NC(=O)NC1CCCCC1 (centres undefined)	3%	16µM*	?	-38%	3%
COc1cccc(N2CCN(C(=O)CCn3c(=S)[nH]c4cc5c(cc4c3=O)OCO5)CC2)c1	·	·	·	-1%	1%
SMILES	uPA surface inh	DT40 TDP1 no CPT	TDP1 cell CPT	miR-21 reporter	TDP1 inh
COc1ccc(C(O)(CCN2CCOCC2)c2ccccc2)cc1 (centres undefined)	3%	-13%	3%	-4%	·
O=C1NCCCC1C(=O)N/N=C/c1ccccc1[N+](=O)[O-] (centres undefined)	1%	-6%	11%	-8%	5%
COc1ccc(OCc2ccc(-c3nc(C#N)c(N4CCC(C)CC4)o3)o2)cc1	·	23µM*	?	-12%	8%
Cc1ccc(C)c(OCCC(=O)OCC(=O)N2CCN(S(=O)(=O)c3ccc(Cl)cc3)CC2)c1	10µM*	?	?	·	-14%
CC(=O)OCC(=O)[C@@]12OC3(CCCC3)O[C@@H]1C[C@H]1[C@@H]3CCC4=CC(=O)C=C[C@]4(C)[C@@]3(F)[C@@H](O)C[C@@]12C	?	4.6µM*	2.3µM*!	-34%	4%
COc1cccc(-c2nc3c(C#N)c[nH]n3c2NC2CCCCC2)c1	·	?	?	21%	6%

Screening data deposited in PubChem BioAssay by National Center for Advancing Translational Sciences (NCATS).
